According to ChEMBL document CHEMBL1961873, “Compounds: GSK PKIS; Assays: Nanosyn kinase panel” (2012):
Several values for one entry are separate records, joined by “and”; a condition that tells them apart may be missing. Equal values may be shown once.

Experiments:
[1] = target: Mast/stem cell growth factor receptor Kit (Homo sapiens) (UniProt P10721); conditions: at 1 µM
[2] = test system: Mast/stem cell growth factor receptor Kit (Homo sapiens), P10721 [D816V]; conditions: at 0.1 µM
[3] = test system: Mast/stem cell growth factor receptor Kit (Homo sapiens), P10721 [D816V]; conditions: at 1 µM
[4] = test system: Mast/stem cell growth factor receptor Kit (Homo sapiens), P10721 [T670I]; conditions: at 0.1 µM
[5] = test system: Mast/stem cell growth factor receptor Kit (Homo sapiens), P10721 [T670I]; conditions: at 1 µM
[6] = test system: Mast/stem cell growth factor receptor Kit (Homo sapiens), P10721 [V560G]; conditions: at 0.1 µM
[7] = test system: Mast/stem cell growth factor receptor Kit (Homo sapiens), P10721 [V560G]; conditions: at 1 µM
[8] = target: Tyrosine-protein kinase Lck (Homo sapiens) (UniProt P06239); conditions: at 0.1 µM
[9] = target: Tyrosine-protein kinase Lck (Homo sapiens) (UniProt P06239); conditions: at 1 µM
[10] = target: Leukocyte tyrosine kinase receptor (Homo sapiens) (UniProt P29376); conditions: at 0.1 µM
Chain of Leukocyte tyrosine kinase receptor (Homo sapiens) (P29376 whole entry): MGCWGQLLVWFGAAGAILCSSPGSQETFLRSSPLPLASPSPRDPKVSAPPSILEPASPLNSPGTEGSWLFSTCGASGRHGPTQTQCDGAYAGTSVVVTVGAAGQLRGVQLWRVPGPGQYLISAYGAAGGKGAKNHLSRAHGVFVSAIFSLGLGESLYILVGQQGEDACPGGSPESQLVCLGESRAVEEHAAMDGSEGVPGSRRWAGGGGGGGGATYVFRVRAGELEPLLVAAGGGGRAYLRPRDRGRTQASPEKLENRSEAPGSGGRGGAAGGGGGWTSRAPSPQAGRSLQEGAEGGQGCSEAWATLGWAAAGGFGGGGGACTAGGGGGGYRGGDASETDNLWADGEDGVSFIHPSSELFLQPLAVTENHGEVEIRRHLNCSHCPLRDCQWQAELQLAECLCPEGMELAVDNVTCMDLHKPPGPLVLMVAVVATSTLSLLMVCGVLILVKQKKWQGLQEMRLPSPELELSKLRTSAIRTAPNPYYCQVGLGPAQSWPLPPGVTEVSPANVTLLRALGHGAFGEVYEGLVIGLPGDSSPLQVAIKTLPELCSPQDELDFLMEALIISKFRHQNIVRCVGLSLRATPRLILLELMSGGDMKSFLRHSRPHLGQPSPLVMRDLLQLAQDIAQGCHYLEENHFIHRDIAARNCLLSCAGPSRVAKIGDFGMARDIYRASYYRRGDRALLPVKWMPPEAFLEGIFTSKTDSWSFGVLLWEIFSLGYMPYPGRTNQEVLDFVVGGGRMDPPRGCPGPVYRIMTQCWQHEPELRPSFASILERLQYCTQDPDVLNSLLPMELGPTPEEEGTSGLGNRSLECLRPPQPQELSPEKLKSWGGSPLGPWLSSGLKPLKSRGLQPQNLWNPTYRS

Chain of Mast/stem cell growth factor receptor Kit (Homo sapiens) (P10721 whole entry): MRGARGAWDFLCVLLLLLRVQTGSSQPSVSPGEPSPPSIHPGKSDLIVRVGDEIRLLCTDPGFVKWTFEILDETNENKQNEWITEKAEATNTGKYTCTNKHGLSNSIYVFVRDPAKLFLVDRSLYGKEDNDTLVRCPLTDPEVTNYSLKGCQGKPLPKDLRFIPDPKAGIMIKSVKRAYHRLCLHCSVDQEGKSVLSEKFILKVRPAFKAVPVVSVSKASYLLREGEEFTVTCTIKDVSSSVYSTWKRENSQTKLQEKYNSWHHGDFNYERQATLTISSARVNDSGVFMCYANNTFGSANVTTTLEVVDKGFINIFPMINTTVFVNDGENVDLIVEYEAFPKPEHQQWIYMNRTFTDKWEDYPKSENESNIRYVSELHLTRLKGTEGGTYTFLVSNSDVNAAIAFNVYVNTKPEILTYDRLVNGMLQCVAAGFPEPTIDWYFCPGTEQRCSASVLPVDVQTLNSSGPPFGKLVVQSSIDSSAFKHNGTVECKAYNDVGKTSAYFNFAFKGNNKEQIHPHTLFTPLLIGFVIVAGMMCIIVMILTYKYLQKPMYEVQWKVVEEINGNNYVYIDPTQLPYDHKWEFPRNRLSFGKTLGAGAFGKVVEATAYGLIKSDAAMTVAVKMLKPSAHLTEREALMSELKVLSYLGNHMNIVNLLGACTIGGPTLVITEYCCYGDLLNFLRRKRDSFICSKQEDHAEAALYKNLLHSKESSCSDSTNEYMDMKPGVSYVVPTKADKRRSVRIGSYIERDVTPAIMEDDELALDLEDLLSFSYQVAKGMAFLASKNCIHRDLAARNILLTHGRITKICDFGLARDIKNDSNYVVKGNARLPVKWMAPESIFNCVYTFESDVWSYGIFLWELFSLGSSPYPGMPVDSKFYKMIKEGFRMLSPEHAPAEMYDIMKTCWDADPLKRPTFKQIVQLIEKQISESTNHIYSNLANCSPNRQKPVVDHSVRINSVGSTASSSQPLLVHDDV
Chain of Tyrosine-protein kinase Lck (Homo sapiens) (P06239 2-509 limits assumed): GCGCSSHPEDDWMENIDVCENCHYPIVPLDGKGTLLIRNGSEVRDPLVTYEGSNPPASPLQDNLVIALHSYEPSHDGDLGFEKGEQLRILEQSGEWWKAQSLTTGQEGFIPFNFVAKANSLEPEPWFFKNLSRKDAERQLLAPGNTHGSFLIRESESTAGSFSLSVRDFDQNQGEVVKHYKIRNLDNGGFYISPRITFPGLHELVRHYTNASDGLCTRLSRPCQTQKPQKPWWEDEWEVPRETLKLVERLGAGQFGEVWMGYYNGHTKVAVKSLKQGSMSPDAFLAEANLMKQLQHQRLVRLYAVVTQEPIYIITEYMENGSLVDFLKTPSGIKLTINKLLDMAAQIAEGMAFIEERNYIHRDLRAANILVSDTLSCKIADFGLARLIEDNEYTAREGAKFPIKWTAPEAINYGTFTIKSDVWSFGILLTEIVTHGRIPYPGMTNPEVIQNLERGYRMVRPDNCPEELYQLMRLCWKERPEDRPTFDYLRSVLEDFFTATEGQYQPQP
Chain of Mast/stem cell growth factor receptor Kit (Homo sapiens), P10721 [V560G] (P10721 whole entry V560G): as the sequence (P10721 whole entry) above, with V560G counted along it
Chain of Mast/stem cell growth factor receptor Kit (Homo sapiens), P10721 [D816V] (P10721 whole entry D816V): as the sequence (P10721 whole entry) above, with D816V counted along it
Chain of Mast/stem cell growth factor receptor Kit (Homo sapiens), P10721 [T670I] (P10721 whole entry T670I): as the sequence (P10721 whole entry) above, with T670I counted along it

Row | Structure (SMILES) | inhibition [1] | inhibition [2] | inhibition [3] | inhibition [4] | inhibition [5] | inhibition [6] | inhibition [7] | inhibition [8] | inhibition [9] | inhibition [10]
1 | CCCNc1cccc(-n2ncc3c(N/N=C/c4ccncc4)ncnc32)c1 | 23.7% | -0.57% | 9.89% | 1.36% | 5.45% | 7.17% | 13.4% | 23.1% | 68.3% | 1.2%
2 | O=C(Nc1n[nH]c2nnc(-c3cccnc3)cc12)C1CC1 | 2.59% | -1.93% | 1.15% | -0.12% | 0.35% | 2.26% | 1.71% | 1.03% | 3.69% | 1.26%
3 | Nc1ncnc2occ(-c3ccc(NC(=O)Nc4cc(C(F)(F)F)ccc4F)cc3)c12 | 102% and 99.8% | 2.13% and -0.16% | 3.55% and 0.01% | 64.5% and 57% | 85.6% and 96% | 70.7% and 81.8% | 78.7% and 97.7% | 10.9% and 3.28% |  | 7.84% and 2.37%
4 | CCOc1ccc2c(-c3ccnc(Nc4cc(OC)cc(C(F)(F)F)c4)n3)cnn2n1 | 56.5% | -2.22% | 2.86% | 1.55% | 14.5% | 2.02% | 5.97% | 1.12% | 4.52% | 0.61%
5 | Cc1c2ccc(N(C)c3ccnc(Nc4cccc(S(N)(=O)=O)c4)n3)cc2nn1C | 98% | 2.85% | 5.89% | 22% | 81.1% | 69.9% | 80.3% | 20.3% | 66.6% | 4.98%
6 | CN(c1ccc(NC(=O)NCCN2CCOCC2)cc1)c1ccnc(Nc2ccc(CS(C)(=O)=O)cc2)n1 | 94.2% | 2.49% | 4.98% | 21.6% | 73.6% | 57.2% | 84.5% | 1.63% | 11% | 2.84%
7 | CN1CCC(n2cnc(-c3ccc(F)cc3)c2-c2ccnc(NCCO)n2)CC1 | 10.7% | 1.99% | 7.69% | 3.05% | 6.22% | -1.29% | -0.38% | 2% | 1.46% | 4.62%
8 | CNC(=O)c1ncccc1Nc1nc(Nc2cc3c(cc2OC)CCCN3C(=O)CN(C)C)nc2[nH]ccc12 | 3.44% | 1.27% | 4.76% | 3.12% | 1.68% | -0.63% | 0.67% | 2.48% | 4.71% | 86.9%
9 | CCn1c(-c2nonc2N)nc2cncc(C(=O)NCCNC)c21 | 11.8% | 12.8% | 3.67% | 3.08% | 6% | -0.72% | 0.98% | 2.21% | 3.67% | 5.21%
10 | O=C(O[C@H]1CN[C@H](C#Cc2cc3ncnc(Nc4ccc(OCc5cccc(F)c5)c(Cl)c4)c3s2)C1)N1CCOCC1 | 6.15% | 7.97% | 7.17% | 4.04% | 5.91% | -2.49% | -1.75% | 1.76% | 1.88% | 4.09%
11 | CS(=O)(=O)CCNCc1ccoc1-c1ccc2ncnc(Nc3ccc(OCc4ccccc4)cc3)c2c1 | 6.88% | 5.01% | 1.5% | 2.27% | 2.3% | 0.74% | 3.57% | 1.79% | 8.23% | 1.59%
12 | CN1CCN(Cc2ccc(-c3cc4ncnc(Nc5ccc(OCc6cccc(F)c6)c(Cl)c5)c4s3)o2)CC1 | 11.5% and 12.7% | 3.79% and 5.98% | 5.98% and 4.53% | 2.89% and 2.77% | 2.77% and 5.27% | -1.59% and -3.38% | 2.22% and 1.14% | 4.76% and 7.19% | 22.2% and 27.2% | 3.61% and 4.17%
13 | Nc1nonc1-c1nc2cnccc2n1C1CC1 | 14.9% and 15.5% | 3.53% and 1.67% | 3.46% and 2.18% | 1.4% and 2.21% | 6.91% and 8.64% | -1.94% and 0.52% | -1.23% and -2.01% | 3.06% and -3.03% | 3.02% and -1.62% | 2.93% and 1.07%
14 | N#Cc1cccc(Nc2ncc(-c3ccccc3)o2)c1 | 79.6% | 1.87% | 2.5% | 2.85% | 35.8% | 4.29% | 23.8% | 2.79% | 1.76% | 4.04%
15 | CCS(=O)(=O)c1ccc(OC)c(Nc2ncc(-c3cccc(F)c3)o2)c1 | 97% | 4.96% | 9.62% | 19.7% | 81.3% | 0.05% | 34.1% | 20.4% | 64.1% | 7.85%
16 | Cc1cc(O)cc(C)c1/C=C/c1cncc(C(=O)OC(C)(C)C)c1 | 85.7% | 1.84% | -1.16% | 4.32% | 2.87% | 2.94% | 18.4% | 4.23% | 26.8% | 2.71%

Row | Structure (SMILES) | inhibition [1] | inhibition [2] | inhibition [3] | inhibition [4] | inhibition [5] | inhibition [6] | inhibition [7] | inhibition [8] | inhibition [9] | inhibition [10]
17 | N#Cc1ccc2c(-c3ccnc(NC4CC4)n3)c(-c3ccc(F)cc3)nn2c1 | 20.2% | -1.04% | 2.35% | 1.28% | 0.73% | 0.24% | 1.17% | 1.08% | 0.11% | 1.05%
18 | CS(=O)(=O)CCNCc1ccc(-c2ccc3ncnc(Nc4ccc(OCc5cccc(C(F)(F)F)c5)cc4)c3c2)o1 | 11.4% | 2.25% | 0.02% | 5.03% | 5.44% | -4.38% | -2.24% | 3.86% | 7.98% | 5.96%
19 | Fc1ccc(Nc2nccc(-c3c(-c4ccc(C(F)(F)F)cc4)nn4ncccc34)n2)cc1F | 4.68% | 2.15% | 2.45% | 0.78% | 2.14% | -1.76% | 1.06% | 3.17% | 0.53% | 2.82%
20 | COC(=O)Nc1nc2ccc(Oc3ccc(NC(=O)Nc4cc(C(F)(F)F)ccc4F)cc3)cc2s1 | 73.9% | -1.16% | -0.29% | 14.4% | 46.7% | 19.8% | 73.7% | 15.2% | 47.1% | 1.83%
21 | CC1=C(C(=O)Nc2ccc3[nH]nc(C)c3c2)C(c2ccc(C(F)(F)F)cc2)CC(=O)N1 (centres undefined) | 2.22% | 5.34% | 1.99% | -0.21% | 1.75% | 0.71% | -0.03% | 5.93% | 18.8% | 1.5%
22 | Cn1c(-c2nonc2N)nc2cnccc21 | 5.33% | 1.72% | 2.94% | 2.83% | 2.49% | -0.55% | -0.31% | 2.46% | 3.49% | 2.56%
23 | CC(C)c1ccc(-c2cc(-c3c[nH]nc3-c3ccccn3)ccn2)cc1 | 2.85% | 0.06% | 3.83% | 1.04% | 1.23% | -0.59% | 3.5% | 1.31% | -0.13% | 1.24%
24 | CS(=O)(=O)Nc1ccc(-c2cc(-c3ccccc3)cc(C(N)=O)c2N)cc1 | 21% | -0.43% | -0.86% | -1.07% | 4.26% | -0.45% | -2.55% | 1.3% | 2.43% | 2.46%
25 | CCS(=O)(=O)c1ccc(OC)c(Nc2ncc(-c3cccc(C(C)=O)c3)o2)c1 | 71.4% | 5.74% | 12.1% | -0.79% | 10.7% | 3.47% | 13% | 2.7% | 25.4% | 2.87%
26 | COc1cccc(-n2ncc3c(N/N=C/c4ccc(C(=O)NCCN(C)C)cc4)ncnc32)c1 | 65.8% | 7.1% | 15% | 6.62% | 52.3% | 2.06% | 5.99% | 72.9% | 94.4% | 2.24%
27 | CC1(C)CC(n2cnc(-c3ccc(F)cc3)c2-c2ccnc(N)n2)CC(C)(C)N1 | 2.82% | -0.86% | -3.56% | 2.5% | 1.11% | 1.03% | -0.87% | -0.02% | 6.94% | 1.09%
28 | COc1cc(N2CCN(C(C)C)CC2)ccc1Nc1nc(Nc2cccc(F)c2C(=O)O)c2cc[nH]c2n1 | 8.76% | 3.82% | 3.22% | 2.33% | 3.08% | -0.92% | 0.71% | 1.92% | 2.86% | 66.4%
29 | COc1c(C(N)=O)cc(-c2ccc(Cl)cc2)cc1-c1ccc(S(N)(=O)=O)cc1 | 11.2% | 3.27% | 3.88% | 1.48% | 2.82% | 1.14% | -3.65% | 3.23% | 2.89% | 5.37%
30 | FC(F)(F)CNc1nccc(-c2cnn3ncccc23)n1 | 3.6% | 0.88% | 2.79% | 0.67% | 0.91% | -2.94% | 0.4% | 1.7% | 3.74% | 2.72%
31 | O=C(O[C@H]1CN[C@H](C#Cc2cc3ncnc(Nc4ccc5c(ccn5Cc5cc(F)ccc5F)c4)c3s2)C1)N1CCOCC1 | 2.34% | 3.87% | 3.82% | 3.88% | 2.88% | -0.88% | -2.32% | 2.27% | 4.87% | 5.27%
